# Reference: the OligoGym collection
# Biological target: SLC9A10
# Experiment: pooled miR-30 sensor sort-seq; sequence = guide strand
# Settings: shRNA
row,Sequence,sensor-assay potency score (higher = more potent)
1,TATGATTGACATCATCACCAAA,-0.934
2,TATCGGAAAATCTTTCTCCTTT,-0.118
3,TTCGTAACAGACAATCTTCTAC,0.0134
4,TTTATGTTTAGGAACAAACTTT,-0.563
5,TTTTTCGTAACAGACAATCTTC,-0.245
6,TATATGAACAAATTCCACCCAC,-0.00398
7,TAGTCTTTGGTCAAAATCCATA,-1.27
8,TAGTCTGTGTCAATTATCGGAA,-0.585

# Biological target: SLC9A5
# Experiment: as above
# Settings: shRNA
row,Sequence,sensor-assay potency score (higher = more potent)
1,TTCTCTGTCTCTGAACTGTCGC,-0.349
2,TTAAGCAACAGGCCTGAACTGA,-1.07
3,TAGAGCGTGGATCAGAAGGTAG,-0.999
4,TTACTTTCCGAGACAGGTGAAA,-0.787
5,TTCTGCTGGAAGACCTCCTTGT,0.342
6,TTGAACTGGATGCACCAGTGGG,-0.899
7,AAGTTGTCAAAGAACAGCCTGC,-0.191
8,TACAAGTCCAGCCTGCTGCAAG,-0.602
9,AAGGTCTAGACTTAGACCCAGA,-1.07
10,TATCACAGCAGCTGTGTCCTGA,0.318
11,TTGTCAAAGAACAGCCTGCTAG,-0.67
12,TCTGTCTCTGAACTGTCGCTCT,0.00832

# Biological target: SLC9A7
# Experiment: as above
# Settings: shRNA
row,Sequence,sensor-assay potency score (higher = more potent)
1,TACAACACCTGTAAATCCGCAG,-0.278
2,TAAGACTTGAAAGCTGTCGTTG,0.00174
3,TATTCGAAGAACTTTCCGCTGA,0.32
4,TTAAGCTGTATCCAGCATGAAA,-1.54
5,TTTGGTAAACTTAGTCACGTTG,-0.343
6,TTGAAAGCTGTCGTTGTTGGGT,-0.0314
7,TTTATCTGAGAGCTGTCCCATA,-0.106
8,TTGGTTATCGTACACCTGGGGA,-0.959
9,TCGACTTCTTGATTCCACCGAC,0.212
10,TCTTCTTTAAGCTGTATCCAGC,-0.509
11,TAATGAAGCATGAAACAGCAGT,-0.713
12,TTCATTCTGGTCCTCTTCGGAG,-1.15

# Biological target: SLCO4C1
# Experiment: as above
# Settings: shRNA
row,Sequence,sensor-assay potency score (higher = more potent)
1,TAACTTTACAAGTAACACTTAT,-0.974
2,TATATGATTCAGATACACCAGC,-0.633
3,TAGACTAATATATTTGTTCAGT,-0.742
4,TTTGTAAATATGATTGTCCATA,-1.19
5,TTGTCTGTGATTAACACACCTT,-0.412
6,TTGAACTTCAATACTTTTCCTA,0.743
7,TTAACTACAATACCTTGCGTGA,-0.96
8,TTGAATAATATTATCACAGAAT,-0.992
